By inhibition is commonly meant the change of the read-out against control, counted positive when it falls.

The nature of test [1]: antimalarial activity against Dd2 strain (AID 2302;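 active = growth inhibition above 50% at the single 2 µM test dose, taken to imply half-maximal potency below 2 µM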;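 also: 0% = DMSO untreated growth and 100% = chloroquine plus artemisinin killed control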). Particulars: P. falciparum Dd2 in RBCs, LDH growth readout, 72 h; at 2 µM; hits give high values.
The nature of test [2]: human hepatoma cell viability loss – ATP luminescence, cytotoxicity control for P. falciparum antimalarial project, primary screen (AID 2303;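 active = inhibition above 50%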;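 also: 0% = DMSO wells and 100% = digitonin-killed cells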). Particulars: HepG2 viability, 24-48 h, at 10 µM, hits give high values.
For test [3], the target named is L-lactate dehydrogenase (Plasmodium falciparum (isolate CDC / Honduras)) (UniProt Q27743). Nature of the test: PfLDH activity inhibition – cell lysate, 3D7 strain, counter-screen for P. falciparum growth inhibition project (AID 2304).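 Also: 0% = vehicle and 100% = reference inhibitor.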 Particulars: P. falciparum 3D7 crude extract, LDH APAD/NBT absorbance; at 2 µM; hits give high values. For orientation: The purpose of a counterscreen is to sort out artefacts and off-target activity.
Chain of L-lactate dehydrogenase (Plasmodium falciparum (isolate CDC / Honduras)) (Q27743 whole entry, looked up): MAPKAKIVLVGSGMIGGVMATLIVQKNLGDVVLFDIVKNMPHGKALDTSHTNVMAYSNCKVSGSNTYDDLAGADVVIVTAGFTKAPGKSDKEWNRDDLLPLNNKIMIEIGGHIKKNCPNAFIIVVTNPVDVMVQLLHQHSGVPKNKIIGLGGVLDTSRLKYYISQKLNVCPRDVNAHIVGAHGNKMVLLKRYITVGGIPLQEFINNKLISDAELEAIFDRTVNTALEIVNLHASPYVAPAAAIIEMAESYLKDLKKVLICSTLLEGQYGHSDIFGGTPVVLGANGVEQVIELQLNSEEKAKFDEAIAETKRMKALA

The nature of test [4]: inhibition of 3D7 malaria parasite growth – strain 3D7 (AID 2306).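 Also: 0% = DMSO wells and 100% = chloroquine plus artemisinin control wells.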 Particulars: P. falciparum 3D7 erythrocytic growth, LDH absorbance, 72 h; at 2 µM; hits give high values.
Test [5] concerns the target Calcium-dependent protein kinase 1 (Plasmodium falciparum (isolate 3D7)) (UniProt P62344). Kind of test: PfCDPK1 kinase inhibitors, biochemical, TCAMS library (AID 1159585; cut-off not given, nearly all actives have IC50 up to about 0.98 µM;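 also: inhibitors leave more ATP so luminescence rises with inhibition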). The following applies: recombinant PfCDPK1, Kinase-Glo ATP depletion luminescence. (Kinase-Glo measures the ATP left after a reaction by luminescence.)
Test [6] addresses Plasmodium falciparum protein kinase 6 (PK6, PF3D7_1337100) (UniProt Q8IDW1). Kind of test: PfPK6 kinase inhibitors, biochemical, TCAMS library (AID 1159586). The following applies: recombinant PfPK6, Kinase-Glo ATP depletion luminescence.
Test [7] concerns the target Protein kinase 7 (PK7), Plasmodium falciparum 3D7 (PF3D7_0213400) (UniProt Q7YTF7). Nature of the test: inhibition of Plasmodium PK7 catalytic activity – biochemical, TCAMS antimalarial set, Kinase-Glo luminescence (AID 1159587). The following applies: recombinant PfPK7, Kinase-Glo ATP depletion luminescence.
Test [8] concerns the target Calcium-dependent protein kinase 4 (Plasmodium falciparum (isolate 3D7)) (UniProt Q8IBS5). Nature of the test: PfCDPK4 kinase inhibitors, biochemical, TCAMS library (AID 1159588; cut-off not given, nearly all actives have IC50 up to about 0.91 µM). The following applies: recombinant PfCDPK4, Kinase-Glo ATP depletion luminescence.

Unmarked numbers belong to inactive results. For part of these data: Entries with a potency or affinity are not part of this list. Calls of active or inactive are those of the source. Unless noted, no rule for the calls is given here.

Chain of Calcium-dependent protein kinase 1 (Plasmodium falciparum (isolate 3D7)) (P62344 whole entry, looked up): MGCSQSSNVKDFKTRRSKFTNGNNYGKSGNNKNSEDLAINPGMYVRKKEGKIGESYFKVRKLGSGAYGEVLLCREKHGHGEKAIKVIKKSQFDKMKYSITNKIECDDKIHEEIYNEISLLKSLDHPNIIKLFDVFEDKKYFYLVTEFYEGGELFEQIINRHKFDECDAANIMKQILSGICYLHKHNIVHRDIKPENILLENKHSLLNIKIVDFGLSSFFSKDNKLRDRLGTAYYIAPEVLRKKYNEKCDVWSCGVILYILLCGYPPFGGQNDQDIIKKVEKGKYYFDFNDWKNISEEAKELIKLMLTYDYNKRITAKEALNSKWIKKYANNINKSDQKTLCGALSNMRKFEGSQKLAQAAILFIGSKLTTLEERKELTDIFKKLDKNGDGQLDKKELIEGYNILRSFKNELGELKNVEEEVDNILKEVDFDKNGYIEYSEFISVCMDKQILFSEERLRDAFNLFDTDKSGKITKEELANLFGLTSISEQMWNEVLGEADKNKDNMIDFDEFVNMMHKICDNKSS
Chain of Calcium-dependent protein kinase 4 (Plasmodium falciparum (isolate 3D7)) (Q8IBS5 whole entry, looked up): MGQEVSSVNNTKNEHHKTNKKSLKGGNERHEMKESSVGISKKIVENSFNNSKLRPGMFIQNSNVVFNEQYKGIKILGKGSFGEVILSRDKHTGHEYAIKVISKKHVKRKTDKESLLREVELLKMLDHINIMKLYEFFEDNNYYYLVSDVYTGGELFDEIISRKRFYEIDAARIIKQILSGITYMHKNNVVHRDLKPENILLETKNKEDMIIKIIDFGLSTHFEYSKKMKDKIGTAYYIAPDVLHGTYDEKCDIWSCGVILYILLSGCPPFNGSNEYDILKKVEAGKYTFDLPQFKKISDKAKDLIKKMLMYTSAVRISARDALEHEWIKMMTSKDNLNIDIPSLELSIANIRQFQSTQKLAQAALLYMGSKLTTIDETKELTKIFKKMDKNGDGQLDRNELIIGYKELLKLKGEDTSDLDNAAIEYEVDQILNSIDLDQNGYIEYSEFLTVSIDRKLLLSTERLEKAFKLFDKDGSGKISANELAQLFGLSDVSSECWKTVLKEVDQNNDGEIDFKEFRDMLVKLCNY
Chain of Protein kinase 7 (PK7), Plasmodium falciparum 3D7 (PF3D7_0213400) (Q7YTF7 1-343): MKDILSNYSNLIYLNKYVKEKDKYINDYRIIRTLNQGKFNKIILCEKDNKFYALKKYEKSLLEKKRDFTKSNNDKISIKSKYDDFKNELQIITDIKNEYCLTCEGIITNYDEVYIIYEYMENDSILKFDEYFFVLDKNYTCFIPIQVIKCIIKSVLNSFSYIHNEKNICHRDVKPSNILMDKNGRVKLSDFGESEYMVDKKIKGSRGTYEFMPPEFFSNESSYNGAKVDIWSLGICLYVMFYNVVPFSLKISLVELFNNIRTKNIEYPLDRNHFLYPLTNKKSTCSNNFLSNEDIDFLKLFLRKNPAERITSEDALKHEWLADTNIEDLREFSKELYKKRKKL
Chain of Plasmodium falciparum protein kinase 6 (PK6, PF3D7_1337100) (Q8IDW1 1-305): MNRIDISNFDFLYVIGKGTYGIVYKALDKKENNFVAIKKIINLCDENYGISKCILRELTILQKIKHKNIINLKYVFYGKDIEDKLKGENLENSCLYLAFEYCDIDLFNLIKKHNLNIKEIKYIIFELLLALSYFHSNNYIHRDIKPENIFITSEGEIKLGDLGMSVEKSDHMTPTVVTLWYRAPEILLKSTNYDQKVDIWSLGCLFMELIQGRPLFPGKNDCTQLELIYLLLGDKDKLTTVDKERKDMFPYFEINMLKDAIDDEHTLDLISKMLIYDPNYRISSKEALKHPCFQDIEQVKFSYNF

Turning to `O=C(NC1CCCCC1)N(Cc1ccccc1-c1ccc(CNCCc2ccccc2)cc1)C1CCN(Cc2ccccc2)CC1`, the values for the growth inhibition in test [1] and in test [4] were 92% (active) and 90% (active), respectively. Moreover, the inhibition in test [2] is 96% (active); in test [3] it was -6%. The outcome in test [5], in test [6], in test [7] and in test [8] was inactive.

As for `COC(=O)Cn1c(C2CCN(CC3CCN(C(=O)/C=C/c4ccc(Cl)c(Cl)c4)CC3)CC2)nc2ccccc21`, the growth inhibition in test [1] was 2%; in test [4] it was 86% (active). Moreover, the inhibition in test [2] was 19%; in test [3], -1%. Besides, the outcome in test [5], in test [6], in test [7] and in test [8] was inactive.

With `O=C(CCCc1ccccc1)Nc1cccc(N2CCC(N3CCN(c4ccccc4O)CC3)CC2)c1`, the growth inhibition is 41% in test [1] and 98% (active) in test [4]. Also, the inhibition in test [2] is 31%; in test [3] it was -1%. In addition, the result in test [5], in test [6], in test [7] and in test [8] was inactive.

As to `CC(C)Cc1c(O)nc(SCCN2CCOCC2)[nH]c1=O`, the figures for the growth inhibition in test [1] and in test [4] were -5% and 88% (active), respectively. In addition, the inhibition in test [2] was 19%; in test [3] it was 1%. In addition, the result in test [5], in test [6], in test [7] and in test [8] was inactive.

As for `Cc1noc(C)c1-c1cccc(CNCc2cccc(-c3cccc(-c4nc5ccccc5[nH]4)c3)c2)c1`, the growth inhibition in test [1] was 54% (active); in test [4] it was 102% (active). For the same molecule, the inhibition in test [2] was 22%; in test [3], 2%. In addition, the result in test [5], in test [6], in test [7] and in test [8] was inactive.

In the case of `CC(C)C1C(O)=C(c2ccc3ccccc3c2)C(=O)N1Cc1cccc(F)c1` (centres undefined), the values for the growth inhibition in test [1] and in test [4] were 82% (active) and 97% (active), respectively. The inhibition in test [2] and in test [3] was 3% in each case. Moreover, the result in test [5], in test [6], in test [7] and in test [8] was inactive.

For `N#Cc1ccc2c(c1)CCN(CCC1CCC(NC(=O)Nc3ccnc4ccccc34)CC1)C2` (centres undefined), the growth inhibition in test [1] is 77% (active); in test [4], 104% (active). The inhibition in test [2] is 38%; in test [3], 2%. Moreover, the result in test [5], in test [6], in test [7] and in test [8] was inactive.

As to `CN1CCN(CC2(Nc3nccc(NCc4ccc(Cl)cc4Cl)n3)CCCCC2)CC1`, the growth inhibition in test [1] was 58% (active); in test [4], 98% (active). For the same molecule, the inhibition in test [2] is 98% (active); in test [3] it was 0%. For the same molecule, the result in test [5], in test [6], in test [7] and in test [8] was inactive.

As to `COc1ccc(-n2ccnc2SCC(=O)Nc2cc(C(F)(F)F)ccc2Cl)c(OC)c1`, the figures for the growth inhibition in test [1] and in test [4] were 76% (active) and 98% (active), respectively. For the same molecule, the inhibition in test [2] was 0%; in test [3], -8%. In addition, the outcome in test [5], in test [6], in test [7] and in test [8] was inactive.

For `Cc1ccc(NC(=O)Nc2cccc(Cl)c2)cc1-c1ccc(C(=O)Nc2ccncc2)cc1`, the growth inhibition in test [1] is 49%; in test [4] it was 97% (active). Also, the inhibition in test [2] was 67% (active); in test [3], -1%. In addition, the outcome in test [5], in test [6], in test [7] and in test [8] was inactive.

For `Nc1cc(-c2ccc(Br)cc2O)nc2ccccc12`, the growth inhibition in test [1] is 50% (active); in test [4], 100% (active). The results for the inhibition in test [2] and in test [3] were 23% and 0%, respectively. The result in test [5], in test [6], in test [7] and in test [8] was inactive.

For the molecule `O=C(NCCCCCN1CCC(c2c[nH]c3ccccc23)CC1)Nc1cccc(Br)c1`, the values for the growth inhibition in test [1] and in test [4] were -3% and 84% (active), respectively. Besides, the inhibition in test [2] was 39%; in test [3], 3%. The outcome in test [5], in test [6], in test [7] and in test [8] was inactive.

In the case of `CN1CCN(CCCN(Cc2ccc(-c3cccc(CNC4CCCC4)c3)cc2)C(=O)/C=C/c2ccccc2)CC1`, the growth inhibition was 87% (active) in test [1] and 100% (active) in test [4]. In addition, the inhibition is 36% in test [2] and 4% in test [3]. In addition, the outcome in test [5], in test [6], in test [7] and in test [8] was inactive.

`O=c1cnc2ccc(F)cc2n1CCN1CCC(NCc2cc(-c3ccccc3)cs2)CC1`: the growth inhibition is 14% in test [1] and 91% (active) in test [4]. The inhibition was -5% in test [2] and -2% in test [3]. Further, the result in test [5], in test [6], in test [7] and in test [8] was inactive.

For `O=C(/C=C/c1ccc(Cl)c(Cl)c1)NCCCCCN1CCCN(C(=O)Nc2ccc(OC(F)F)cc2)CC1`, the growth inhibition was -4% in test [1] and 99% (active) in test [4]. Besides, the inhibition in test [2] is 39%; in test [3] it was 3%. Moreover, the result in test [5], in test [6], in test [7] and in test [8] was inactive.

Consider `CCCC(C)Nc1nc(C)cc(NCCC(=O)Nc2ccc(OC)cc2)n1` (centres undefined), for which the growth inhibition in test [1] is 2%; in test [4], 97% (active). Further, the results for the inhibition in test [2] and in test [3] were 12% and -1%, respectively. Also, the outcome in test [5], in test [6], in test [7] and in test [8] was inactive.

On to `COc1cc(NC(=O)N2CCOC(CCN3CCC4(CCc5ccccc54)CC3)(c3ccc(Cl)c(Cl)c3)C2)cc(OC)c1OC` (centres undefined), for which the growth inhibition was 67% (active) in test [1] and 94% (active) in test [4]. Besides, the inhibition in test [2] is 17%; in test [3], -4%. Moreover, the outcome in test [5], in test [6], in test [7] and in test [8] was inactive.

`Cc1ccc(NC(=O)c2ccc(CN3CCCN(Cc4cccc(O)c4)CC3)cc2)cc1F`: the growth inhibition in test [1] was 31%; in test [4], 97% (active). Moreover, the results for the inhibition in test [2] and in test [3] were 48% and -2%, respectively. Also, the outcome in test [5], in test [6], in test [7] and in test [8] was inactive.

The values are drawn from PubChem BioAssay.
